Assay results published in PubChem BioAssay (NCI).
This is part of a sample that, as a whole, favours compounds with a hit. Of some 83,000 tested, about 20% had one in any assay.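 Percent growth is the endpoint: 0 to 100 indicates growth inhibition (40 means 60% inhibition), 0 means no net growth, and negative values indicate cell death.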 Activity calls are given as the source filed them. Rule for the calls: active = growth percent below 10; inactive = the rest.

Columns and labels:
Assay in all cases: NCI-60 one-dose screen, 48 h (100 = growth as untreated, 0 = no growth, -100 = all killed)
Details in all cases: 10 µM
HT29 colon = system: HT29 colon
SNB-75 CNS = system: SNB-75 CNS
SNB-19 CNS = system: SNB-19 CNS
U251 CNS = system: U251 CNS
PC-3 prostate = system: PC-3 prostate
SK-MEL-5 melanoma = system: SK-MEL-5 melanoma
UACC-62 melanoma = system: UACC-62 melanoma
LOX IMVI melanoma = system: LOX IMVI melanoma
SK-MEL-28 melanoma = system: SK-MEL-28 melanoma

Measured: growth

COc1cccc(-c2nnc(COc3ccc(-c4nc5ccc(C)cc5[nH]4)cc3OC)o2)c1
inactive: HT29 colon 21.4% | SNB-75 CNS 56.6% | SNB-19 CNS 69.6% | U251 CNS 23% | PC-3 prostate 57.7% | SK-MEL-5 melanoma 70.4% | UACC-62 melanoma 79.9% | LOX IMVI melanoma 78.4% | SK-MEL-28 melanoma 65.2%

CCCCC(CC#N)(CCC)CCC
inactive: HT29 colon 99% | SNB-75 CNS 80.6% | SNB-19 CNS 106% | U251 CNS 102% | PC-3 prostate 99.2% | SK-MEL-5 melanoma 106% | UACC-62 melanoma 118% | LOX IMVI melanoma 92.1% | SK-MEL-28 melanoma 99.6%

O=C(c1ccc(Cl)cc1)c1no[n+]([O-])c1C(=O)c1ccc(Cl)cc1
inactive: HT29 colon 67.3% | SNB-75 CNS 97.9% | SNB-19 CNS 115% | U251 CNS 104% | PC-3 prostate 92.9% | SK-MEL-5 melanoma 98.3% | UACC-62 melanoma 118% | SK-MEL-28 melanoma 117%

O=C(/C=C/c1nnc2n(Cc3ccccc3)c(=O)c3c4c(sc3n12)CCCC4)c1ccccc1
inactive: HT29 colon 106% | SNB-75 CNS 116% | SNB-19 CNS 99.4% | U251 CNS 40.6% | PC-3 prostate 105% | SK-MEL-5 melanoma 111% | UACC-62 melanoma 99.6% | LOX IMVI melanoma 84.7% | SK-MEL-28 melanoma 119%

COc1ccc(-c2cc(/C=C3\C(=O)Nc4cc(Cl)ccc43)[nH]n2)cc1OC
inactive: HT29 colon 32.2% | SNB-75 CNS 47.1% | SNB-19 CNS 87% | U251 CNS 75.7% | PC-3 prostate 58.5% | SK-MEL-5 melanoma 64.8% | UACC-62 melanoma 56.9% | LOX IMVI melanoma 52.9% | SK-MEL-28 melanoma 74.6%

CNC(=S)Sc1ccc([N+](=O)[O-])cc1[N+](=O)[O-]
active: HT29 colon 4.84%
inactive: SNB-75 CNS 88.1% | SNB-19 CNS 94.3% | U251 CNS 72.5% | PC-3 prostate 84.4% | SK-MEL-5 melanoma 44.8% | UACC-62 melanoma 81.6% | LOX IMVI melanoma 19.3% | SK-MEL-28 melanoma 66.1%

CC(C)=C1CCC(C)C/C1=N\N=C(N)N (stereo not drawn)
inactive: HT29 colon 102% | SNB-75 CNS 97.7% | SNB-19 CNS 97.5% | U251 CNS 96.5% | PC-3 prostate 87.9% | SK-MEL-5 melanoma 98.6% | UACC-62 melanoma 103% | LOX IMVI melanoma 93.9% | SK-MEL-28 melanoma 109%

COc1cc(-c2n/c(=C\c3c(O)[nH]c4ccccc34)cc3c2=Nc2ccccc2-3)cc(OC)c1OC
active: HT29 colon 4.2% | SNB-75 CNS 5.55% | SK-MEL-5 melanoma 2.12%
inactive: SNB-19 CNS 37.7% | U251 CNS 12.5% | PC-3 prostate 30.2% | UACC-62 melanoma 40% | LOX IMVI melanoma 25.8%

CC(C)/C=N/NC(N)=S
inactive: HT29 colon 62.2% | SNB-75 CNS 81.3% | SNB-19 CNS 98.3% | U251 CNS 80.8% | PC-3 prostate 55.1% | SK-MEL-5 melanoma 97.2% | UACC-62 melanoma 97.3% | LOX IMVI melanoma 96% | SK-MEL-28 melanoma 99.2%

NC(=O)C12C(=O)NC(=O)C1(C(=O)O)C21CCCC1 (stereo not drawn)
inactive: HT29 colon 110% | SNB-75 CNS 84.2% | SNB-19 CNS 99.3% | U251 CNS 102% | PC-3 prostate 99% | SK-MEL-5 melanoma 106% | UACC-62 melanoma 101% | LOX IMVI melanoma 102% | SK-MEL-28 melanoma 109%

N/C(=N\O)c1cn(C2OC(CO)C(O)C2O)c2ncnc(N)c12 (stereo not drawn)
inactive: SNB-19 CNS 16.5% | U251 CNS 10.7%
active: HT29 colon 7.04% | SNB-75 CNS -7.06% | PC-3 prostate 4.66% | SK-MEL-5 melanoma -43% | UACC-62 melanoma -68.2% | LOX IMVI melanoma -63.2% | SK-MEL-28 melanoma -53.3%

Brc1ccc(-c2cn3ccnc3c(-c3ccc(Br)cc3)n2)cc1
inactive: SNB-75 CNS 35.6% | SNB-19 CNS 75.8% | U251 CNS 39.2% | PC-3 prostate 66.3% | SK-MEL-5 melanoma 46.3% | UACC-62 melanoma 43.6% | LOX IMVI melanoma 43.2% | SK-MEL-28 melanoma 62.2%
active: HT29 colon 9.88%

COc1ccc(C2=Cc3ccc(OC(C)=O)cc3OC2)cc1
inactive: HT29 colon 97.2% | SNB-75 CNS 107% | SNB-19 CNS 98.8% | U251 CNS 89.3% | PC-3 prostate 90.5% | SK-MEL-5 melanoma 90.6% | UACC-62 melanoma 85.4% | LOX IMVI melanoma 82.7% | SK-MEL-28 melanoma 112%

O=C(CCCC(=O)N/N=C/c1cc(Cl)ccc1O)N/N=C\c1cc(Cl)ccc1O
active: SK-MEL-5 melanoma -1.89% | UACC-62 melanoma -16.9% | LOX IMVI melanoma 7.26%
inactive: HT29 colon 55.4% | SNB-75 CNS 58.9% | SNB-19 CNS 48.1% | U251 CNS 21% | PC-3 prostate 24% | SK-MEL-28 melanoma 35.8%

COC1OC2COC(c3ccccc3)OC2C(=O)C1NC(=O)c1ccccc1 (stereo not drawn)
inactive: HT29 colon 105% | SNB-75 CNS 83% | SNB-19 CNS 94.9% | U251 CNS 109% | PC-3 prostate 85% | SK-MEL-5 melanoma 108% | UACC-62 melanoma 93.7% | LOX IMVI melanoma 90.1% | SK-MEL-28 melanoma 109%

Cc1cc(C)c(C(=O)OC(C)CNC2CCCCC2)c(C)c1 (stereo not drawn)
inactive: HT29 colon 90.5% | SNB-75 CNS 92.1% | SNB-19 CNS 97.5% | U251 CNS 97.8% | PC-3 prostate 93.9% | SK-MEL-5 melanoma 101% | UACC-62 melanoma 103% | LOX IMVI melanoma 88.3% | SK-MEL-28 melanoma 105%

CC(=O)c1c(O)cc2c3c1OC(C)(C)C1CCC(C)(CC31)O2 (stereo not drawn)
inactive: HT29 colon 90.6% | SNB-75 CNS 96% | SNB-19 CNS 98.7% | U251 CNS 102% | PC-3 prostate 88.8% | SK-MEL-5 melanoma 83.1% | UACC-62 melanoma 88.5% | LOX IMVI melanoma 97.9% | SK-MEL-28 melanoma 111%

Cc1ccc2c3c(cccc13)-c1ccccc1C2=O
inactive: HT29 colon 83.3% | SNB-75 CNS 89.6% | SNB-19 CNS 96.5% | U251 CNS 87.8% | PC-3 prostate 91.3% | SK-MEL-5 melanoma 91.3% | UACC-62 melanoma 90.6% | LOX IMVI melanoma 97.8% | SK-MEL-28 melanoma 121%

COC(=O)[C@]12CC[C@@H](C)[C@H](C)[C@@H]1C1=CC[C@@H]3[C@@]4(C)CC(=O)[C@H](O)[C@@](C)(CO)[C@@H]4C(=O)C[C@@]3(C)[C@]1(C)CC2
active: HT29 colon -25.6% | SNB-75 CNS -0.588% | U251 CNS -43.5% | PC-3 prostate -22.3% | SK-MEL-5 melanoma -80.3% | UACC-62 melanoma -57.2% | LOX IMVI melanoma -77.9%
inactive: SNB-19 CNS 16.6% | SK-MEL-28 melanoma 21.8%

COc1ccc2nc(-c3ccccc3)cc(C(C)=O)c2c1
inactive: HT29 colon 93.6% | SNB-75 CNS 79.7% | SNB-19 CNS 101% | U251 CNS 99.1% | PC-3 prostate 84.4% | SK-MEL-5 melanoma 98.5% | UACC-62 melanoma 91.1% | LOX IMVI melanoma 92.2% | SK-MEL-28 melanoma 108%

N#CN1CC[C@H](C(=O)Nc2ncc(-c3ccncc3)s2)C1
active: HT29 colon -39.9% | SNB-75 CNS -37.5% | SNB-19 CNS 9.6% | U251 CNS 1.7% | PC-3 prostate 5.04% | SK-MEL-5 melanoma -17.1% | UACC-62 melanoma -26.9% | LOX IMVI melanoma 2.09% | SK-MEL-28 melanoma 5.92%

O=c1c2cccc3c(Nc4ccc(Br)cn4)ccc(c32)c2nc3ccccc3n12
inactive: HT29 colon 94.6% | SNB-75 CNS 44% | SNB-19 CNS 85.9% | U251 CNS 93.6% | PC-3 prostate 76.7% | SK-MEL-5 melanoma 76.2% | UACC-62 melanoma 84.8% | LOX IMVI melanoma 87.2% | SK-MEL-28 melanoma 72.9%

O=C1/C(=C/c2ccc([N+](=O)[O-])s2)Oc2ccc(Cl)cc21
active: HT29 colon -36.1% | SNB-75 CNS -15% | SNB-19 CNS 7.13% | U251 CNS -65.4% | PC-3 prostate -48% | SK-MEL-5 melanoma -88.7% | UACC-62 melanoma -82.4% | SK-MEL-28 melanoma -56.8%

O=C(O)c1ccccc1C(=O)c1cccc2c(F)cccc12
inactive: HT29 colon 115% | SNB-75 CNS 86.2% | SNB-19 CNS 98.3% | U251 CNS 98.7% | PC-3 prostate 92.5% | SK-MEL-5 melanoma 108% | UACC-62 melanoma 97.7% | LOX IMVI melanoma 92.8% | SK-MEL-28 melanoma 111%
